6 compounds from PubChem BioAssay (EPA / NIEHS) can be followed below.

Inconclusive results are not listed. Active and inactive are the calls of the source. How the source made its calls, unless noted: active means hit-call score of the fitted dose curve at least 0.9, where 1 is the maximum; inactive means score below 0.9.

Sequence of THRB (gene 7068) (P10828 whole entry, looked up, the tested form may be a part): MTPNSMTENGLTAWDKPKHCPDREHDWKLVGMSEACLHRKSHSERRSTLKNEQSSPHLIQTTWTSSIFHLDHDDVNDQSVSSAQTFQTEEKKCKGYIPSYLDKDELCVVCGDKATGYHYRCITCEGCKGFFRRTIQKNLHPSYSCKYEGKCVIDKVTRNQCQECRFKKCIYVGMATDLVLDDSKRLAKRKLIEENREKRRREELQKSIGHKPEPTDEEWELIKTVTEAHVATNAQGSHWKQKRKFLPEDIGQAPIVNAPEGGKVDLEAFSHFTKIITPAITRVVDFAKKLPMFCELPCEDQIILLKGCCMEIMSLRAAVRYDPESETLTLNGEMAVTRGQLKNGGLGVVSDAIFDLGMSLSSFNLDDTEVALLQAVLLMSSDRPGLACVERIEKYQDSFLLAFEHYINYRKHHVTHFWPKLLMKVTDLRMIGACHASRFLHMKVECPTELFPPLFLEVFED

For the first test, the target named is THRA (gene 7067) (UniProt P10827). Kind of test: TOX21_TRA_COA_Agonist_Followup_ratio: Tox21 Thyroid Hormone Receptor alpha Agonism through Coactivator Recruitment Follow-Up Assay, Ratio (AID 2283948). The gist of the method: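 Cell-free TR-FRET: GST-tagged TRα LBD (2.5 nM) with 0.10% BSA and compound, then fluorescein-SRC-2 peptide (200 nM) and Tb-anti-GST antibody (2 nM). Readout 520:495 nm ratio (ex 340 nm), normalized to DMSO (0%) and T3 (100%).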
Sequence of THRA (gene 7067) (P10827 whole entry, looked up, the tested form may be a part): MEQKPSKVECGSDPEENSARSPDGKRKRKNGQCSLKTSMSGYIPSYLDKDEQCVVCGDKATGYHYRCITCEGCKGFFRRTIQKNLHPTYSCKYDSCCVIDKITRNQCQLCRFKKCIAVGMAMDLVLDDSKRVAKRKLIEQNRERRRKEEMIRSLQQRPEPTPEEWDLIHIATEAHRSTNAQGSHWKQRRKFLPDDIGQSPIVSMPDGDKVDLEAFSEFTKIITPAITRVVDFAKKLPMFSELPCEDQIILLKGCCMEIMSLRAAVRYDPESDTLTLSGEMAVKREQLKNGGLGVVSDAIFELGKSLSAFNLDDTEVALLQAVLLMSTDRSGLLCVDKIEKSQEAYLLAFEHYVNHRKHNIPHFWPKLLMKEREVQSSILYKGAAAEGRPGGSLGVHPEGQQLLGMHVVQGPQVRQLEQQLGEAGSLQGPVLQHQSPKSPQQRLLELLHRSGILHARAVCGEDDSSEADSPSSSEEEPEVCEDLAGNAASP
Turning to `CCCN(CCC)C(=O)SCC`, the outcome was inactive.

On to `COC(=O)c1ccc(I)cc1S(=O)(=O)NC(=O)Nc1nc(C)nc(OC)n1`, for which the outcome was inactive.

With `CCNc1nc(N)nc(Cl)n1`, the result was inactive.

System in a further test: not listed separately
As to the kind of experiment: TOX21_TRB_BLA_Antagonist_Followup_viability: Viability Assessment in the Tox21 Thyroid Hormone Receptor beta Antagonism Beta-lactamase (BLA) Follow-Up Assay (AID 2283961; active means hit-call score of the fitted dose curve at least 0.9, where 1 is the maximum). A digest of the protocol: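 HEK293T cells with GAL4-human TRβ LBD and UAS-bla reporter, 3,000 cells/well in 2% charcoal-stripped FBS medium; 11-point concentrations in triplicate, 18 h at 37C. Viability from ATP by CellTiter-Glo luminescence, 30 min RT, same plates.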
As to `C[C@]12CC[C@@H]3c4ccc(O)cc4C[C@@H](CCCCCCCCCS(=O)CCCC(F)(F)C(F)(F)F)[C@H]3[C@@H]1CC[C@@H]2O` (some centres undefined), the compound was called inactive.

In the case of `CC(=O)[C@H]1CC[C@H]2[C@@H]3CCC4=CC(=O)CC[C@]4(C)[C@H]3CC[C@]12C`, the compound was classed as inactive.

Consider `C[C@]12C[C@H](O)[C@H]3[C@@H](CCC4=CC(=O)CC[C@@]43C)[C@@H]1CC[C@@H]2C(=O)CO`, for which the result was inactive.

Another test addresses THRB (gene 7068) (UniProt P10828). As to the kind of experiment: TOX21_TRB_COA_Agonist_Followup_ratio: Tox21 Thyroid Hormone Receptor beta Agonism through Coactivator Recruitment Follow-Up Assay, Ratio (AID 2283963). A digest of the protocol:
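Agonism is measured as coactivator recruitment in a purified-protein TR-FRET format, using GST-TRβ LBD at 5.0 nM, fluorescein-SRC-2 peptide at 200 nM and Tb-labeled anti-GST antibody at 2 nM. Values are 520:495 nm ratios relative to DMSO (0%) and T3 (100%).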
`CCCN(CCC)C(=O)SCC`: the result was inactive.

With `COC(=O)c1ccc(I)cc1S(=O)(=O)NC(=O)Nc1nc(C)nc(OC)n1`, the result was inactive.

For the compound `CCNc1nc(N)nc(Cl)n1`, the outcome was inactive.
